Laboratory results taken from the supplement of paper PMC9492666.
Counter-ions that a name gives are not always drawn.

Assays:
[1] = system: HCC1937; assay: relative cell viability, compound + RSL3, vs DMSO (fraction of DMSO control); higher = less growth inhibition; settings: 72 h
[2] = system: MDA-MB-231; assay: as above; settings: 72 h
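Further: breast cancer cell viability read out with the CCK-8 kit after co-treatment of each compound with the ferroptosis inducer RSL3.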

Structure (SMILES) | relative cell viability [1] | relative cell viability [2]
O=C(O)CC[C@H](O)C(=O)O [L-2-Hydroxyglutaric acid disodium] + COC(=O)c1ccc([C@H]2c3[nH]c4ccccc4c3C[C@H](C(=O)OC)N2C(=O)CCl)cc1 [RSL3] | 0.554 | 0.76
CC(c1cc2ccccc2s1)N(O)C(N)=O (stereo not drawn) [Zileuton] + COC(=O)c1ccc([C@H]2c3[nH]c4ccccc4c3C[C@H](C(=O)OC)N2C(=O)CCl)cc1 [RSL3] | 0.895 | 0.633
CC(C)CCC[C@@H](C)[C@H]1CC[C@H]2[C@@H]3CC=C4C[C@@H](O)CC[C@]4(C)[C@H]3CC[C@]12C [Cholesterol] + COC(=O)c1ccc([C@H]2c3[nH]c4ccccc4c3C[C@H](C(=O)OC)N2C(=O)CCl)cc1 [RSL3] | 0.8 | 0.611
CC(C)c1c(C(=O)Nc2ccccc2)c(-c2ccccc2)c(-c2ccc(F)cc2)n1CC[C@@H](O)C[C@@H](O)CC(=O)O [Atorvastatin Calcium] + COC(=O)c1ccc([C@H]2c3[nH]c4ccccc4c3C[C@H](C(=O)OC)N2C(=O)CCl)cc1 [RSL3] | 0.571 | 0.385
CN1CCN(c2ccc(/C=C(\C#N)c3ccccc3Br)cc2)CC1 [DG172 (dihydrochloride)] + COC(=O)c1ccc([C@H]2c3[nH]c4ccccc4c3C[C@H](C(=O)OC)N2C(=O)CCl)cc1 [RSL3] | 0.373 | 0.61
Fc1ccc(-c2c3cccc(C(F)(F)F)c3nn2Cc2ccc(F)cc2Cl)cc1 + COC(=O)c1ccc([C@H]2c3[nH]c4ccccc4c3C[C@H](C(=O)OC)N2C(=O)CCl)cc1 [RSL3] | 0.756 | 0.578
CCCCCCCCCCCCCCOc1ccc(C(=O)O)o1 + COC(=O)c1ccc([C@H]2c3[nH]c4ccccc4c3C[C@H](C(=O)OC)N2C(=O)CCl)cc1 [RSL3] | 0.613 | 0.673
CC(C)C1=CC2=CC[C@@H]3[C@](C)(CCC[C@@]3(C)C(=O)O)[C@H]2CC1 [Abietic Acid] + COC(=O)c1ccc([C@H]2c3[nH]c4ccccc4c3C[C@H](C(=O)OC)N2C(=O)CCl)cc1 [RSL3] | 0.586 | 0.699
CCN(CC)Cc1ccc(C(=O)N(CCc2ccccc2OC)[C@@H]2CCNC2)cc1 + COC(=O)c1ccc([C@H]2c3[nH]c4ccccc4c3C[C@H](C(=O)OC)N2C(=O)CCl)cc1 [RSL3] | 0.666 | 0.784
O=C(O)c1ccnc(N2CC(O)(c3ccc(OCc4c(-c5c(Cl)cccc5Cl)noc4C4CC4)cc3Cl)C2)c1 [Cilofexor] + COC(=O)c1ccc([C@H]2c3[nH]c4ccccc4c3C[C@H](C(=O)OC)N2C(=O)CCl)cc1 [RSL3] | 0.368 | 0.568
O=C(O)CCCc1cc2cc(Cl)ccc2n1S(=O)(=O)c1ccc2ncsc2c1 [Lanifibranor] + COC(=O)c1ccc([C@H]2c3[nH]c4ccccc4c3C[C@H](C(=O)OC)N2C(=O)CCl)cc1 [RSL3] | 0.464 | 0.786
CNC(=O)c1cccc(NC(=O)N2CCC(Oc3ccccc3Cl)CC2)c1 + COC(=O)c1ccc([C@H]2c3[nH]c4ccccc4c3C[C@H](C(=O)OC)N2C(=O)CCl)cc1 [RSL3] | 0.895 | 0.683
O=C(NN1CCCCC1)c1nn(-c2ccc(Cl)cc2Cl)c(-c2ccc(C#Cc3ccc(C(F)(F)F)cc3)s2)c1CNS(=O)(=O)N1CCCC1 + COC(=O)c1ccc([C@H]2c3[nH]c4ccccc4c3C[C@H](C(=O)OC)N2C(=O)CCl)cc1 [RSL3] | 0.75 | 0.345
CC(C)(Oc1ccc(Cl)cc1)C(=O)O [Clofibric acid] + COC(=O)c1ccc([C@H]2c3[nH]c4ccccc4c3C[C@H](C(=O)OC)N2C(=O)CCl)cc1 [RSL3] | 0.956 | 0.603
Cc1c(C(=O)NN2CCCCC2)nn(-c2ccc(Cl)cc2Cl)c1-c1ccc(Cl)cc1 [Rimonabant] + COC(=O)c1ccc([C@H]2c3[nH]c4ccccc4c3C[C@H](C(=O)OC)N2C(=O)CCl)cc1 [RSL3] | 0.649 | 0.216
N#Cc1c(O)c2c(-c3ccc(-c4ccccc4O)cc3)csc2[nH]c1=O + COC(=O)c1ccc([C@H]2c3[nH]c4ccccc4c3C[C@H](C(=O)OC)N2C(=O)CCl)cc1 [RSL3] | 0.412 | 0.423
C[C@@H]1O[C@@H](O[C@H]2[C@H](Oc3cc(O)c4c(c3)O[C@H](c3ccc(O)cc3)CC4=O)O[C@H](CO)[C@@H](O)[C@@H]2O)[C@H](O)[C@H](O)[C@H]1O [Naringin] + COC(=O)c1ccc([C@H]2c3[nH]c4ccccc4c3C[C@H](C(=O)OC)N2C(=O)CCl)cc1 [RSL3] | 0.949 | 0.658
NC(N)=NN=Cc1cccc(Cl)c1Cl [Raphin1] + COC(=O)c1ccc([C@H]2c3[nH]c4ccccc4c3C[C@H](C(=O)OC)N2C(=O)CCl)cc1 [RSL3] | 0.289 | 0.626
O=C(CN1CCN(C(=O)c2ccco2)CC1)Nc1cc(C(F)(F)F)ccc1Cl + COC(=O)c1ccc([C@H]2c3[nH]c4ccccc4c3C[C@H](C(=O)OC)N2C(=O)CCl)cc1 [RSL3] | 0.268 | 0.373
CC(C)(C)NC(=O)[C@H]1CC[C@H]2[C@@H]3CC[C@H]4NC(=O)C=C[C@]4(C)[C@H]3CC[C@]12C [Finasteride] + COC(=O)c1ccc([C@H]2c3[nH]c4ccccc4c3C[C@H](C(=O)OC)N2C(=O)CCl)cc1 [RSL3] | 0.885 | 0.645

Structure (SMILES) | relative cell viability [1] | relative cell viability [2]
NC(=O)c1cnccn1 [Pyrazinamide] + COC(=O)c1ccc([C@H]2c3[nH]c4ccccc4c3C[C@H](C(=O)OC)N2C(=O)CCl)cc1 [RSL3] | 0.607 | 0.558
Nc1ccc(O)c(C(=O)O)c1 [Mesalamine] + COC(=O)c1ccc([C@H]2c3[nH]c4ccccc4c3C[C@H](C(=O)OC)N2C(=O)CCl)cc1 [RSL3] | 0.635 | 0.592
CS(=O)(=O)c1ccc(-c2nnc(/C=C/c3nnc(-c4ccc(C#N)cc4)o3)n2-c2ccccc2Cl)nc1 + COC(=O)c1ccc([C@H]2c3[nH]c4ccccc4c3C[C@H](C(=O)OC)N2C(=O)CCl)cc1 [RSL3] | 0.508 | 0.502
O=C(O)CN(CC(=O)O)c1ccccc1OCCOc1ccccc1N(CC(=O)O)CC(=O)O + COC(=O)c1ccc([C@H]2c3[nH]c4ccccc4c3C[C@H](C(=O)OC)N2C(=O)CCl)cc1 [RSL3] | 0.308 | 0.581
C[C@H](CCC(=O)O)[C@H]1CC[C@H]2[C@@H]3CC[C@@H]4C[C@H](O)CC[C@]4(C)[C@H]3CC[C@]12C [Lithocholic acid] + COC(=O)c1ccc([C@H]2c3[nH]c4ccccc4c3C[C@H](C(=O)OC)N2C(=O)CCl)cc1 [RSL3] | 0.844 | 0.649
CC(C)(O)c1ccccc1CC[C@@H](SCC1(CC(=O)O)CC1)c1cccc(/C=C/c2ccc3ccc(Cl)cc3n2)c1 [Montelukast] + COC(=O)c1ccc([C@H]2c3[nH]c4ccccc4c3C[C@H](C(=O)OC)N2C(=O)CCl)cc1 [RSL3] | 0.589 | 0.484
O=C(NCCS(=O)(=O)c1ccc(C(F)(F)F)cn1)c1ccc(Cl)cc1 + COC(=O)c1ccc([C@H]2c3[nH]c4ccccc4c3C[C@H](C(=O)OC)N2C(=O)CCl)cc1 [RSL3] | 0.362 | 0.525
CCCCCCS(=O)(=O)NC(=O)c1ccc(CSCc2ccc(-c3ccccc3)cc2)cc1 + COC(=O)c1ccc([C@H]2c3[nH]c4ccccc4c3C[C@H](C(=O)OC)N2C(=O)CCl)cc1 [RSL3] | 0.403 | 0.676
COc1c(/C=C/C(=O)c2ccc(O)cc2)ccc(O)c1CC=C(C)C + COC(=O)c1ccc([C@H]2c3[nH]c4ccccc4c3C[C@H](C(=O)OC)N2C(=O)CCl)cc1 [RSL3] | 0.579 | 0.585
CC(C)c1onc(-c2c(Cl)cccc2Cl)c1COc1ccc(/C=C/c2cccc(C(=O)O)c2)c(Cl)c1 + COC(=O)c1ccc([C@H]2c3[nH]c4ccccc4c3C[C@H](C(=O)OC)N2C(=O)CCl)cc1 [RSL3] | 0.874 | 0.699
O=C(ON1C(=O)CCC1=O)N1CCN(C(c2ccc(Cl)cc2)c2ccc(Cl)cc2)CC1 [Cravatt Reagent] + COC(=O)c1ccc([C@H]2c3[nH]c4ccccc4c3C[C@H](C(=O)OC)N2C(=O)CCl)cc1 [RSL3] | 0.55 | 0.716
Oc1ccc2c(c1)OCO2 [Sesamol] + COC(=O)c1ccc([C@H]2c3[nH]c4ccccc4c3C[C@H](C(=O)OC)N2C(=O)CCl)cc1 [RSL3] | 0.399 | 0.548
CCN(CC)C(=O)N1CCN(C)CC1 [Diethylcarbamazine citrate] + COC(=O)c1ccc([C@H]2c3[nH]c4ccccc4c3C[C@H](C(=O)OC)N2C(=O)CCl)cc1 [RSL3] | 0.61 | 0.581
CCOC(=O)C(C)(C)Oc1ccc(Cl)cc1 [Clofibrate] + COC(=O)c1ccc([C@H]2c3[nH]c4ccccc4c3C[C@H](C(=O)OC)N2C(=O)CCl)cc1 [RSL3] | 0.728 | 0.619
CN1c2ccccc2C(=O)Nc2cnc(Nc3ccc(N4CCC(O)CC4)cc3)nc21 + COC(=O)c1ccc([C@H]2c3[nH]c4ccccc4c3C[C@H](C(=O)OC)N2C(=O)CCl)cc1 [RSL3] | 0.206 | 0.375
CCCc1c(-c2ccccc2)[nH]n(-c2ccccn2)c1=O [APX-115 free base] + COC(=O)c1ccc([C@H]2c3[nH]c4ccccc4c3C[C@H](C(=O)OC)N2C(=O)CCl)cc1 [RSL3] | 0.412 | 0.415
CC(C)[C@H]1CC[C@H](C(=O)N[C@H](Cc2ccccc2)C(=O)O)CC1 [Nateglinide] + COC(=O)c1ccc([C@H]2c3[nH]c4ccccc4c3C[C@H](C(=O)OC)N2C(=O)CCl)cc1 [RSL3] | 0.594 | 0.487
COC(=O)CN(c1ccc(CN(c2ccc(OCc3ccc(C)cc3)c(C(=O)OC)c2)S(=O)(=O)Cc2ccccc2)cc1)S(C)(=O)=O + COC(=O)c1ccc([C@H]2c3[nH]c4ccccc4c3C[C@H](C(=O)OC)N2C(=O)CCl)cc1 [RSL3] | 0.538 | 0.626
COc1ccc(C2(CNC(=O)c3ccc(NC(=O)c4ccco4)cc3)CCOCC2)cc1 + COC(=O)c1ccc([C@H]2c3[nH]c4ccccc4c3C[C@H](C(=O)OC)N2C(=O)CCl)cc1 [RSL3] | 0.441 | 0.49
